From PubChem
A selection: hits, their analogues and other compounds. The true share with any hit is near 2.4%.
CHRM1 PAM = positive allosteric modulators of human M1 muscarinic receptor; P11229; activation, % at 3 µM; CHO-K1 hM1, Fluo-8 calcium fluorescence, ACh EC20; 0% = ACh EC20, 100% = maximal ACh; 360,000 tested, 0.088% active; in the data active = activation above about 19%, passing the limit was not always enough
Target sequence (P11229 whole entry, looked up): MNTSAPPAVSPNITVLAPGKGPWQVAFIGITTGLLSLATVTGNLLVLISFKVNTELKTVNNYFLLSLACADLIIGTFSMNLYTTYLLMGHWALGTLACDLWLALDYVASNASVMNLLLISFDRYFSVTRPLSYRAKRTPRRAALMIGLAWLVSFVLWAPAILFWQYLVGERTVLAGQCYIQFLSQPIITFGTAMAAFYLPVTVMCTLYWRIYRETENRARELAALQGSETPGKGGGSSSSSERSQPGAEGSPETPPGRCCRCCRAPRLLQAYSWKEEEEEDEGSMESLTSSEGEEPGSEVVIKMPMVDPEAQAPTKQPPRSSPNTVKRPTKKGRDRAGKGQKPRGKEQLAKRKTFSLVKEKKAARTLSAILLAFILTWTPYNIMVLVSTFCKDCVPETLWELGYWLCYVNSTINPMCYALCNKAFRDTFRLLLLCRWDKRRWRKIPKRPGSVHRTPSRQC
M1 PAM parental = counter-screen for M1 PAMs: effect in parental CHO-K1 cells; ATP EC20, Fluo-8 calcium fluorescence; 0% at ATP EC20, 100% at ATP max; activation, % at 3 µM; 360,000 tested, 0.02% active; AID 602247;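 active = activation above the run cutoff, the mean activation of all test compounds plus 3 SD, cut at about 40% in these data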;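 also: peak over basal fluorescence ratio in a 140 s read after ATP addition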
M1 antag = blocks human M1 muscarinic receptor; P11229; CHO-K1 hM1, Fluo-8 calcium fluorescence, ACh EC80 antagonist; inhibition, % at 3 µM; 360,000 tested, 1.3% active; AID 588852;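 active = percent inhibition above its own plate's cutoff, namely the mean of that plate's compound wells plus 3 SD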;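 also: peak over basal fluorescence ratio during 140 s after agonist addition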
M1 ag = activates human CHRM1 receptor; P11229; CHO-K1 hM1, Fluo-8 calcium fluorescence, agonist mode; 0% DMSO, 100% acetylcholine EC100; activation, % at 3 µM; 360,000 tested, 0.33% active;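 active = activation above the run's mean compound activation plus 3 SD, cut at about 16% in these data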;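 also: peak over basal fluorescence ratio within a 140 s kinetic read after compound addition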
CHO-K1 Ca antag = M1 antagonist counterscreen hit in parental CHO-K1 cells | AID 602250 | inhibition, % at 3 µM | ATP-induced calcium, Fluo-8 fluorescence | 360,000 tested, 0.6% active;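 active = inhibition above a per-plate cutoff, the plate's mean sample inhibition plus 3 SD, cut at about 24% in these data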
M1 ag parental = counter-screen for M1 agonists: effect in parental CHO-K1 cells; Fluo-8 calcium fluorescence; scaled to maximal ATP response, vehicle zero; activation, % at 3 µM; 360,000 tested, 0.48% active; in the data active = activation above about 15%;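 also: untransfected CHO-K1 host cells lacking M1 receptor as counterscreen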
Hits are given with their value; - = inactive.

SMILES | CHRM1 PAM | M1 PAM parental | M1 antag | M1 ag | CHO-K1 Ca antag | M1 ag parental
O=C(CCNS(=O)(=O)c1ccccc1C(F)(F)F)N1CCN(S(=O)(=O)c2cccc(F)c2)CC1 | - | - | - | - | - | -
c1ccc(CCNc2c3c(nc4ncnn24)CCC3)cc1 | - | - | - | - | - | 20.8
Cc1nn(Cc2ccccc2)c(Cl)c1/C=C/C(=O)OC(C)C(=O)N1CCCC1 (stereo not drawn) | - | - | 37 | - | - | -
COc1ccccc1C(CNC(=O)c1ccc(NS(=O)(=O)c2ccc(F)c(C)c2)cc1)N1CCCC1 (stereo not drawn) | - | - | - | - | - | -
CCOC(=O)C1CCC(CNCc2ccccc2C)CC1 (stereo not drawn) | - | - | 53 | - | - | -
CSc1nc(C)c(C(=O)C[n+]2ccccc2C)cc1C#N | - | - | 40 | - | - | -
CCc1nc2ccccc2c(C(=O)OCc2nc3ccccc3c(=O)[nH]2)c1C | - | - | - | - | - | -
CCC(CC)c1nnc(NC(=O)COc2ccc3c(c2)OCO3)s1 | - | - | - | - | - | 20.4
CN(C)CC/C=C1/c2ccccc2Sc2ccc(Cl)cc21 | - | - | 99 | - | - | -
O=C(Cc1csc(NC(=O)Nc2cccc(Cl)c2)n1)NC1CCCC1 | - | - | - | - | - | 16
CCOC(=O)C1CCN(C(=O)CNC(=O)c2nn(-c3ccc(OC)c(Cl)c3)c(=O)c3ccccc23)CC1 | - | - | - | - | - | -
COC(=O)c1c(N)sc(C(C)=O)c1C | - | - | - | 16.4 | - | -
COc1ccc(C2NC(=O)NC(C)=C2C(=O)OC2CCCCC2)cc1OC (stereo not drawn) | - | - | - | - | - | -
O=C(Nc1cccc(-c2cnc3ccccc3n2)c1)c1ccccc1 | - | - | - | - | - | -
Cc1nccn1CCc1n[nH]c(=S)n1Cc1ccccc1 | - | - | 60 | - | - | -
CCOC(=O)c1cc2sccc2n1CC(=O)Nc1ccc(OC)cc1 | - | - | - | - | - | -
CCOc1ccc(N(CC(=O)Nc2ccccc2OC)S(=O)(=O)c2ccccc2)cc1 | - | - | - | - | - | 18
Cc1ccsc1C(=O)N1CCC1(C)C(=O)NCc1cccnc1 (stereo not drawn) | - | - | - | - | - | -
COc1ccc(-c2csc(C(O)c3ccc(OC)cc3)n2)cc1 (stereo not drawn) | - | - | - | - | - | -
COc1ccc(N=Nc2ccc(O)c3ncccc23)cc1 | - | - | - | - | - | -
Nc1c(C(=O)NCc2ccc3c(c2)OCO3)nnn1CC(=O)Nc1ccc(Br)cc1 | - | - | - | - | - | -
CCC(=O)/C=C1\Sc2ccc(OC)cc2N1CC | - | - | - | - | - | -
COc1cc(C(=O)NNC(=S)NC(=O)c2ccc(Cl)cc2)cc(OC)c1OC | - | - | - | 33 | - | -
O=C(NCC1CCCO1)c1ccccc1OCc1ccc(F)cc1 (stereo not drawn) | - | - | - | - | - | 23
CC[N+](CC)(CC)CCC(O)(c1ccccc1)C1CCCCC1 (stereo not drawn) | - | - | 98.3 | - | - | -
SMILES | CHRM1 PAM | M1 PAM parental | M1 antag | M1 ag | CHO-K1 Ca antag | M1 ag parental
CN(Cc1ccc(Cl)s1)C(=O)CN1C(=O)N(C)C2(CCCCC2)C1=O | - | - | - | - | - | -
C=CCn1c(SCC(C)=O)nnc1-c1ccc2ncccc2c1 | - | - | - | - | - | -
CCOc1ccc(-c2c(C(=O)N/N=C/c3ccc(O)cc3)nnn2-c2nonc2N)cc1 | - | - | - | - | - | -
CN(C)c1nc2ccccc2n(C)c1=O | - | - | - | - | 24 | -
Cn1c(N)c(C(=O)COC(=O)c2ccc(OC(F)F)cc2)c(=O)n(C)c1=O | - | - | - | - | - | -
Cc1ccc(NS(=O)(=O)c2ccc(C(=O)NCC(c3ccco3)N(C)C)cc2)cc1 (stereo not drawn) | - | - | - | - | - | 26
Cn1cc(CNCc2cnc3ccccn23)c(-c2ccc(Oc3ccccc3)cc2)n1 | - | - | - | - | - | -
